Reference: PubChem BioAssay (NCATS)
Several values for one entry are separate records, joined by “and”; a condition that tells them apart may be missing. Identical values can stand only once. Inconclusive results are not listed. Activity calls are given as the source filed them. Unless noted, calls come from the whole dose curve; as a rule, active = well fitted curve in the direction sought with a large enough effect; inconclusive = small, poorly fitted or top-dose-only effect, or another doubt; inactive = no such curve, though single readings can be large; an effect the other way counts as inactive or inconclusive.

What was measured:
[1] = qHTS assay for small molecule agonists of the antioxidant response element (ARE) signaling pathway measured by Nrf2-dependant transcriptional activity - cell viability counter screen (AID 720653; active = well fitted curve in the direction sought with a large enough effect in the repeat runs; an effect the other way counts as inactive or inconclusive; note: % is set by controls: 0 for no effect and ±100 for the full control effect); conditions: ARE-bla HepG2 viability, CellTiter-Glo ATP luminescence, 16 h; active compounds read low
Procedure, shortened: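 Cytotoxicity counter screen: intracellular ATP quantified by CellTiter-Glo luminescence in the same ARE-bla HepG2 plates, after 16 h compound exposure and a 2 h beta-lactamase substrate step.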

[2] = qHTS Assay for Identifying Gametocytocidal Compounds (AID 743244);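 note: % is set by controls: 0 for no effect and ±100 for the full control effect; actives lower the fluorescent signal which means gametocytes are killed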; conditions: P. falciparum 3D7 stage III-V gametocytes, alamarBlue, 72 h; max response: active compounds read low
Procedure, shortened: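 In this qHTS viability screen, late-stage 3D7 gametocytes are incubated with compound for 72 h, then with alamarBlue for 24 h; reduced resorufin fluorescence marks killing.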

[3] = qHTS assay for cell viability of the p53RE-bla HCT-116 cell line (AID 743292); conditions: p53RE-bla HCT-116 viability, ATP luminescence, 16 h; series mostly up to 95 µM; note: % is set by controls: 0 for no effect and ±100 for the full control effect; nearly all actives have a fitted effect of over 55% in size
Procedure, shortened: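 Luminescent ATP quantitation (CellTiter-Glo) served as the viability read-out; reagent was added after 16 h compound exposure at 37 C and read after 30 min at room temperature. Cells: p53RE-bla HCT-116, 4,000 per well.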

[4] = qHTS assay for small molecule antagonists of the retinoid-related orphan receptor gamma (ROR-gamma) signaling pathway - cell viability counter screen (AID 720652; active = well fitted curve in the direction sought with a large enough effect in the repeat runs; an effect the other way counts as inactive or inconclusive;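 note: CHO reporter cells with doxycycline-induced ROR-gamma expression; compound exposure lasted 16 hr before ATP read; % is set by controls: 0 for no effect and ±100 for the full control effect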); conditions: RORgamma reporter cell line viability counter screen; series mostly up to 92.2 µM
Procedure, shortened: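 Cytotoxicity counter screen: intracellular ATP (CellTiter-Glo luminescence) measured in the doxycycline-induced CHO RORE-luciferase reporter line after 16 hr compound exposure at 37 C, 5% CO2.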

[5] = qHTS assay for small molecule agonists of the antioxidant response element (ARE) signaling pathway measured by Nrf2-dependant transcriptional activity (AID 720636; active = well fitted curve in the direction sought with a large enough effect in the repeat runs; an effect the other way counts as inactive or inconclusive;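 note: HepG2 cells with an ARE-driven luciferase reporter; % of control where 0% means no effect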); conditions: ARE-luc HepG2, Nrf2 luciferase reporter, 16 h; series mostly up to 92.4 µM
Procedure, shortened: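 HepG2 ARE-luc reporter line, 1% dialyzed FBS; 6 hr attachment at 37 C, compound pinned in, 16 hr at 37 C/5% CO2; ONE-Glo, 30 min RT, luminescence read.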

Nc1ccc(N=Nc2ccccc2)c(N)n1
max response [1]: -11.4% (inactive) and -26.2% (inactive) | max response [2]: -8.48% (inactive) | outcome [3]: inactive

COc1cc(S(C)=O)ccc1-c1nc2ncccc2[nH]1 (stereo unspecified)
max response [2]: 11.9% (inactive)

CC/C=C\C/C=C\C/C=C\CCCCCCCC(=O)O
outcome [4]: inactive | max response [1]: -3.01% (inactive) | max response [2]: 13.1% (inactive) | outcome [3]: inactive

C=CC(C)(O)CC/C=C(\C)CCC=C(C)C (stereo unspecified)
Potency [5]: inactive | max response [1]: 1.82% (inactive) | max response [2]: -0.0803% (inactive) | outcome [3]: inactive

CCOC(=O)[C@H](CS)NCCN[C@@H](CS)C(=O)OCC
max response [2]: 2.46% (inactive)

CCN1C(=O)NC(c2ccccc2)C1=O (stereo unspecified)
max response [2]: 13.2% (inactive)

CN[C@@H]1[C@@H](O)[C@@H](O[C@@H]2[C@@H](O)[C@H](OC3OC(CN)=CCC3N)[C@@H](N)C[C@H]2N)OC[C@]1(C)O (stereo partly specified)
max response [2]: -3.17% (inactive)

NC(=O)c1ccc[n+]([C@@H]2O[C@H](COP(=O)([O-])OP(=O)(O)OC[C@H]3O[C@@H](n4cnc5c(N)ncnc54)[C@H](O)[C@@H]3O)[C@@H](O)[C@H]2O)c1
max response [2]: 2.6% (inactive)

CC(=O)OCC1=C(C(=O)O)N2C(=O)[C@@H](NC(=O)Cc3ccccc3)[C@H]2SC1
max response [2]: 7.9% (inactive)

CCN(CC)CCC(=O)N1c2ccccc2Sc2ccc(C(F)(F)F)cc21
max response [2]: -16% (inactive)

O=C(O)CC/C=C\CC[C@@H]1[C@@H](N2CCCCC2)[C@@H](O)C[C@@H]1OCc1ccc(-c2ccccc2)cc1
max response [2]: -9.09% (inactive)

C=C[C@]1(C)C[C@@H](OC(=O)CSCCN(CC)CC)[C@]2(C)[C@H](C)CC[C@]3(CCC(=O)[C@H]32)[C@@H](C)[C@@H]1O
max response [2]: -4.45% (inactive)

O=C(O)c1cc(N=Nc2ccc(O)c(C(=O)O)c2)ccc1O
max response [2]: 0.0283% (inactive)

COc1c(O[C@@H]2O[C@H](CO)[C@@H](O)[C@H](O)[C@H]2O)cc2c(c1OC)-c1ccc(SC)c(=O)cc1[C@@H](NC(C)=O)CC2
max response [2]: 22% (inactive)

CC[C@@H]1/C=C(\C)C[C@H](C)C[C@H](OC)[C@H]2O[C@@](O)(C(=O)C(=O)N3CCCC[C@H]3C(=O)O[C@H](/C(C)=C/[C@@H]3CC[C@@H](Cl)[C@H](OC)C3)[C@H](C)[C@@H](O)CC1=O)[C@H](C)C[C@@H]2OC
max response [2]: -7.71% (inactive)

O=C(c1cc2ccccc2o1)N1CCN(Cc2ccccc2)CC1
max response [2]: 7.29% (inactive)

H-RKDVY-OH
max response [2]: -13.7% (inactive)

CCCCCCCCCC(=O)NO
max response [2]: -1.94% (inactive) and 4.66% (inactive)

OCCCNc1ccccc1
max response [2]: -7.9% (inactive)

CO[C@H]1C=CO[C@@]2(C)Oc3c(C)c(O)c4c(O)c(cc(O)c4c3C2=O)NC(=O)/C(C)=C\C=C/[C@H](C)[C@H](O)[C@@H](C)[C@@H](O)[C@@H](C)[C@H](OC(C)=O)[C@@H]1C
max response [2]: -6.86% (inactive)

NCC[C@H](O)C(=O)N[C@@H]1C[C@H](N)[C@@H](O[C@H]2O[C@H](CN)CC[C@H]2N)[C@H](O)[C@H]1O[C@H]1O[C@H](CO)[C@@H](O)[C@H](N)[C@H]1O
max response [2]: -1.8% (inactive)

O=c1[nH]c(=O)n([C@H]2C[C@H](O)[C@@H](CO)O2)cc1/C=C/Br
max response [2]: 6.97% (inactive)

CN(C)C=Nc1c(I)cc(I)c(CCC(=O)O)c1I
max response [2]: 14.5% (inactive)

CCC(Oc1ccccc1)C(=O)N[C@@H]1C(=O)N2[C@@H]1SC(C)(C)[C@@H]2C(=O)O (stereo partly specified)
max response [2]: 14.1% (inactive)

NC(=O)C1c2ccccc2CCc2ccccc21
max response [2]: -4.56% (inactive)

CC(C)(CO)[C@@H](O)C(=O)NCCC(=O)NCCSSCCNC(=O)CCNC(=O)[C@H](O)C(C)(C)CO
max response [2]: 8.29% (inactive)

CCOC(=O)c1c[nH]c2cc(OCC(C)C)c(OCC(C)C)cc2c1=O
max response [2]: -10.7% (inactive)

CC(C)C1=CC2=CC[C@@H]3[C@](C)(CCC[C@@]3(C)C(=O)O)[C@H]2CC1
max response [2]: -5.77% (inactive)

CC(C)CCCC(C)NC(C)C (stereo unspecified)
max response [2]: 15.9% (inactive)

CCCCCCCCCCCCCCCCCCOCC(COP(=O)([O-])OCC[N+](C)(C)C)OC (stereo unspecified)
max response [2]: 3.69% (inactive)

Nc1nc(=O)n([C@@H]2CS[C@H](CO)O2)cc1F
max response [2]: 4.32% (inactive)

CS(=O)(=O)OCC(O)C(O)COS(C)(=O)=O (stereo unspecified)
max response [2]: -2.1% (inactive)

O=[N+]([O-])O[C@@H]1CO[C@H]2[C@@H]1OC[C@@H]2O
max response [2]: 5.11% (inactive)
